In PubChem BioAssay (NCI):
This is part of a sample that, as a whole, favours compounds with a hit. Of some 79,000 tested, about 15% had one in any assay. Active and inactive are the calls of the source. Cut-off read from the data, not from the text of the source: active = growth inhibition above about 70%; inactive = the rest.

Tests used:
[1] = NCI Yeast Anticancer Drug Screen. Data for the rad52 strain (AID 147);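 note: 0% = growth of vehicle-treated control cultures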; conditions: S. cerevisiae rad52 mutant growth inhibition, stronger effect = higher value
In short: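 Genetically altered yeast (DNA damage repair defect) treated with compound; inhibition calculated relative to vehicle.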

[2] = NCI Yeast Anticancer Drug Screen. Data for the wt1 strain (AID 149);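 note: 0% = growth of vehicle-treated wt1 cultures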; conditions: S. cerevisiae wt1 strain (SPY 50644) growth inhibition, stronger effect = higher value
In short: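 Yeast wt1 strain exposed to compounds; growth inhibition measured relative to vehicle-treated controls.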

[3] = NCI Yeast Anticancer Drug Screen. Data for the rad50EPP+ strain (AID 151);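 note: 0% = growth of vehicle-treated control cultures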; conditions: S. cerevisiae rad50 mutant strain, stronger effect = higher value
In short: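 Strain rad50EPP+; compound exposure; % growth inhibition vs vehicle.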

[4] = NCI Yeast Anticancer Drug Screen. Data for the mgt1 strain (AID 153); conditions: S. cerevisiae mgt1 mutant growth inhibition, stronger effect = higher value
In short: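 Read-out: yeast growth inhibition vs vehicle control. Strain mgt1, drawn from a panel altered in DNA damage repair or cell cycle control.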

[5] = NCI Yeast Anticancer Drug Screen. Data for the rad50 strain (AID 155);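 note: 0% = growth of vehicle-only cultures of the same strain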; conditions: S. cerevisiae rad50 strain growth inhibition, stronger effect = higher value
In short: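 Yeast carrying a defined DNA repair defect were exposed to test compounds, and growth was compared with vehicle-treated controls to give percent inhibition.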

[6] = NCI Yeast Anticancer Drug Screen. Data for the mec2-1 strain (AID 157); conditions: S. cerevisiae mec2-1 strain, stronger effect = higher value
In short: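 Cells of the genetically defined mec2-1 yeast strain are incubated with test compound. Inhibition of growth is calculated against vehicle-treated controls.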

[7] = NCI Yeast Anticancer Drug Screen. Data for the rad14 strain (AID 159);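 note: 0% = growth of vehicle-treated control cultures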; conditions: S. cerevisiae rad14 strain growth inhibition, stronger effect = higher value
In short: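 Yeast cells carrying a defined DNA-repair defect were exposed to compounds, and growth inhibition was calculated relative to vehicle-treated control cultures.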

[8] = NCI Yeast Anticancer Drug Screen. Data for the cln2 rad14 strain (AID 165);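 note: 0% = growth equal to vehicle treated cultures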; conditions: S. cerevisiae cln2 rad14 strain, stronger effect = higher value
In short: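 The screen exposed genetically defined yeast (cln2 rad14) to test compounds and scored growth inhibition relative to vehicle-treated controls.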

[9] = NCI Yeast Anticancer Drug Screen. Data for the bub3 strain (AID 167); conditions: S. cerevisiae bub3 mutant strain, stronger effect = higher value
In short: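 Compounds were applied to a genetically altered yeast strain carrying a cell-cycle control defect. Growth inhibition was scored against vehicle-treated controls.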

[10] = NCI Yeast Anticancer Drug Screen. Data for the wt2 strain (AID 169);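 note: 0% = growth of vehicle-treated yeast cultures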; conditions: S. cerevisiae wt2 strain growth inhibition, stronger effect = higher value
In short: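 Steps: yeast strain treated with compound; growth recorded; inhibition calculated relative to cultures given vehicle alone.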

[11] = NCI Yeast Anticancer Drug Screen. Data for the sgs1 strain (AID 173);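 note: 0% = growth of vehicle-only control cultures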; conditions: S. cerevisiae sgs1 mutant, stronger effect = higher value
In short: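 Inhibition of yeast growth served as the measure. The mutant strain was treated with each compound, and growth was normalised to cultures receiving vehicle alone.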

[12] = NCI Yeast Anticancer Drug Screen. Data for the mlh1 rad18 strain (AID 175); conditions: S. cerevisiae mlh1 rad18 strain growth inhibition, stronger effect = higher value
In short: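 Compound-treated yeast growth, normalised to vehicle controls. Strain bears defined DNA repair mutations.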

[13] = NCI Yeast Anticancer Drug Screen. Data for the rad18 strain (AID 177); conditions: S. cerevisiae rad18 mutant growth inhibition, stronger effect = higher value
In short: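 Inhibition values reflect reduced yeast growth compared with vehicle-treated controls, using a strain engineered with a DNA damage repair defect.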

[14] = at 5.0 µM (retest, dose inferred, filed as 0.5)
[15] = at 50.0 µM (retest, dose inferred, filed as 5.0)

Measured: growth inhibition

Cc1c(C)c(C)c(CSC(=N)N)c(C)c1C
active: [1]; at 100.0 µM 98% | [2]; at 100.0 µM 98% | [3]; at 100.0 µM 96% | [4]; at 100.0 µM 98% | [5]; [15] 81% | [5]; at 50.0 µM 91.8% | [5]; at 100.0 µM 99% | [6]; [15] 86% | [6]; at 50.0 µM 93.5% | [6]; at 100.0 µM 98% | [7]; at 33.0 µM 85% | [7]; at 100.0 µM 98% | [8]; [15] 100% | [8]; at 50.0 µM 86.1% | [9]; [15] 99% | [9]; at 50.0 µM 83.2% | [9]; at 100.0 µM 98% | [10]; at 100.0 µM 99% | [11]; at 33.0 µM 84% | [11]; at 100.0 µM 98% | [12]; [15] 78% | [12]; at 50.0 µM 92.3% | [13]; at 100.0 µM 98%
inactive: [1]; at 1.2 µM -23% | [1]; at 3.7 µM -17% | [1]; at 11.0 µM -12% | [1]; at 33.0 µM 36% | [2]; at 1.2 µM -29% | [2]; at 3.7 µM -32% | [2]; at 11.0 µM -30% | [2]; at 33.0 µM 8% | [3]; at 1.2 µM -55% | [3]; at 3.7 µM -53% | [3]; at 11.0 µM -79% | [3]; at 33.0 µM -59% | [4]; at 1.2 µM -52% | [4]; at 3.7 µM -50% | [4]; at 11.0 µM -50% | [4]; at 33.0 µM 6% | [5]; at 1.2 µM -13% | [5]; at 3.7 µM -10% | [5]; [14] 46% | [5]; at 11.0 µM -9% | [5]; at 33.0 µM 51% | [6]; at 1.2 µM -74% | [6]; at 3.7 µM -78% | [6]; [14] 54% | [6]; at 11.0 µM -69% | [6]; at 33.0 µM 31% | [7]; at 1.2 µM -31% | [7]; at 3.7 µM -27% | [7]; at 11.0 µM -12% | [8]; [14] 8% | [9]; at 1.2 µM -23% | [9]; at 3.7 µM -9% | [9]; [14] 35% | [9]; at 11.0 µM -10% | [9]; at 33.0 µM 55% | [10]; at 1.2 µM -41% | [10]; at 3.7 µM -38% | [10]; at 11.0 µM -32% | [10]; at 33.0 µM 57% | [11]; at 1.2 µM -51% | [11]; at 3.7 µM -34% | [11]; at 11.0 µM -34% | [12]; [14] 44% | [13]; at 1.2 µM -56% | [13]; at 3.7 µM -55% | [13]; at 11.0 µM -58% | [13]; at 33.0 µM 58%
